Among all 310,000 compounds or so, about 14,000 (4.5%) showed an effect of 50% or more. The effect is printed as a negative number. What follows is part of a selection rich in strong results, with near analogues and random picks from the rest.
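Note: peak tail current of the secondary pulse compared with the same well before compound.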

Chain of human ether-à-go-go-related gene (hERG) potassium channel (Q12809 whole entry, looked up): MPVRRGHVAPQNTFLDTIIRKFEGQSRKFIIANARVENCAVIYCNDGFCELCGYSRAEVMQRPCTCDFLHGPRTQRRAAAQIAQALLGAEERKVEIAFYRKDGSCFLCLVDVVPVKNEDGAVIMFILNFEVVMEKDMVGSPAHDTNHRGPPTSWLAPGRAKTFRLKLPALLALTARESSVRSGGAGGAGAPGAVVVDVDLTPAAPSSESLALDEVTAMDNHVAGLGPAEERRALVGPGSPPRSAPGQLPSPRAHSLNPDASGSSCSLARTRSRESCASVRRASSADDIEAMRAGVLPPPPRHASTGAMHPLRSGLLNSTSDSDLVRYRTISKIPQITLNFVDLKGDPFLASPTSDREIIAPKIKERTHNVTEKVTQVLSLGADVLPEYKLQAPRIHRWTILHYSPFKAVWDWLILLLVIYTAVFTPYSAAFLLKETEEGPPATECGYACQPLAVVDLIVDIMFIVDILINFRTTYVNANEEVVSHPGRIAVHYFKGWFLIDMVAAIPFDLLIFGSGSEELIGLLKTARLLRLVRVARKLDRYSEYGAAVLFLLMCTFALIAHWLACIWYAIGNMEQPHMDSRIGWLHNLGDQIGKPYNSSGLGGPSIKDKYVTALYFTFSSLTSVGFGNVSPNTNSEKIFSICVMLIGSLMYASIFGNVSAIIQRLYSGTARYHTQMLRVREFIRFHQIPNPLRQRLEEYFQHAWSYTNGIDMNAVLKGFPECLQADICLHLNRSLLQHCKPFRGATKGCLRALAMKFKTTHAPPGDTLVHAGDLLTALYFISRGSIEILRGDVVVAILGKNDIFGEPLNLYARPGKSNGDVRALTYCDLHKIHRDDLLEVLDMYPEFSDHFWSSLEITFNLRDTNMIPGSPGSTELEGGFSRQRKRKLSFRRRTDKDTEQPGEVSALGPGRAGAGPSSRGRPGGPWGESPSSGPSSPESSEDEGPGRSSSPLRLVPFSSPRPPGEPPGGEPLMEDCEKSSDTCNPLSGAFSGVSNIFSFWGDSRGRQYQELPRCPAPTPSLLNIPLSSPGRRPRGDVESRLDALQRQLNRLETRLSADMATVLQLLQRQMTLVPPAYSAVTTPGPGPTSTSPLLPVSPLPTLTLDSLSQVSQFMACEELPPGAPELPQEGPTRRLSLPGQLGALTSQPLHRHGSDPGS

This assay has as its target human ether-à-go-go-related gene (hERG) potassium channel (human, UniProt Q12809). Briefly: primary screen, population patch clamp on CHO cells stably expressing hERG; higher = less effect of the substance. The protocol:
Briefly, Chinese hamster ovary (CHO) cells stably expressing the hERG channel were dislodged from tissue culture flasks and dispensed into PPC plates. […] During the recording, background leak currents were estimated by a 100 ms step to -80 mV from an initial holding potential of -70 mV and subtracted from the subsequent current measurement. The campaign was conducted in two phases using slight differences in recording protocol. In the first phase, the initial voltage pulse used a 100 ms step to -30 mV from a holding potential of -70 mV, a 2 s conditioning step to +25 mV, and a 2 s test step to -30 mV. During the second phase of the screen, the potential during the conditioning step was raised to +45 mV. In both phases of the campaign, a secondary voltage pulse was applied using the same parameters as the second phase initial pulse. The initial and secondary pulses were applied in the absence of compound, and upon application of 1 μM and 10 μM test concentrations. […]
As to `COc1ccc(C(=O)NCCC2=CCCCC2)cc1`, the “hERG current change (%, negative = inhibition) at 10uM” value is listed as -9.79%. `CC1CCN(CC(O)COc2ccc(-c3ccccc3)cc2)CC1.Cl` (centres unmarked): the “hERG current change (%, negative = inhibition) at 10uM” value is -81%. Take `CC(C)c1nnc(NC(=O)CCS(=O)(=O)c2ccccc2)s1`: the “hERG current change (%, negative = inhibition) at 10uM” value was 19.5%.

With `COc1ccc(CC(=O)NCC2CCCN(Cc3ccccc3OC)C2)cc1` (centres unmarked), the “hERG current change (%, negative = inhibition) at 10uM” value was 10.5%. Turning to `COc1cccc(CC2(CO)CCCN(Cc3cn[nH]c3-c3ccccc3)C2)c1` (centres unmarked), the “hERG current change (%, negative = inhibition) at 10uM” value is reported as -49.9%.

For the molecule `Cc1ccccc1C(=O)Nc1ccnn1C1CCN(Cc2cnn(C(C)C)c2)CC1`, the “hERG current change (%, negative = inhibition) at 10uM” value is -72.3%. In the case of `O=C(O)c1cccnc1SCc1ccccc1`, the “hERG current change (%, negative = inhibition) at 10uM” value was -1.22%.

Consider `COC(=O)C1Cc2c([nH]c3ccccc23)CN1` (centres unmarked), for which the “hERG current change (%, negative = inhibition) at 10uM” value is recorded as 1.45%. The result for `NC(=O)CC(NC(=O)c1ccccc1)c1ccc(NC2CCCC2)c([N+](=O)[O-])c1` (centres unmarked) reads 5.39%; that for `CC(OC(=O)/C=C/c1ccco1)C(=O)NC1CCCCC1C` (centres unmarked), -3.2%; that for `O=C(c1ccc(CS(=O)Cc2ccccc2Cl)o1)N1CCN(c2cccc(Cl)c2)CC1` (centres unmarked), -41.8%. The result for `O=C(N/C(=C\c1ccccc1)C(=O)N1CCCCCC1)c1ccccc1` reads 15.2%; that for `CN(CC(=O)Nc1cccc(F)c1)C(=O)CCc1nc2ccccc2c(=O)[nH]1`, 2.42%. In the case of `CC1CCCC(NC(=O)COC(=O)c2ccc3ncsc3c2)C1C` (centres unmarked), the “hERG current change (%, negative = inhibition) at 10uM” value was found to be -3.48%. Regarding `CCOC(=O)C1(Cc2cccc(OC)c2)CCN(Cc2cnc(N)nc2)CC1`, the “hERG current change (%, negative = inhibition) at 10uM” value was -28.2%. With `O=C1N(C2CCCC2)C[C@@H]2C[C@@H](c3cn[nH]c3-c3ccc(Cl)cc3)N3CCC[C@@]123`, the “hERG current change (%, negative = inhibition) at 10uM” value worked out at -37.8%.

With `CC(=O)Nc1ccc(NC(=O)c2ccc([N+](=O)[O-])cc2Cl)cc1`, the “hERG current change (%, negative = inhibition) at 10uM” value is 6.15%. The value for `O=C(c1ccc([N+](=O)[O-])o1)N1CCN(Cc2ccccc2)CC1` was 2.99%. The result for `CC(C)C[C@H]1CN=C(Nc2ccccc2)N1CCC1CCCC1` reads -51.5%.

With `COc1cccc(OC)c1OCCCCN1CCCCC1.O=C(O)C(=O)O`, the “hERG current change (%, negative = inhibition) at 10uM” value is listed as -2.55%. For `O=C(c1ccccn1)N(Cc1ccco1)C1(C(=O)NC2CCCC2)CCCCC1`, the “hERG current change (%, negative = inhibition) at 10uM” value is -5.62%. Regarding `CCCCNC(C(=O)Nc1cccc(S(=O)(=O)N2CCOCC2)c1)c1ccccc1` (centres unmarked), the “hERG current change (%, negative = inhibition) at 10uM” value is given as -50.7%. For `CCC(=O)N1CCCc2cc(S(=O)(=O)N3CCN(c4ccccc4F)CC3)ccc21`, the “hERG current change (%, negative = inhibition) at 10uM” value was determined as -23.7%.

The values are drawn from PMC4336329 (PLoS ONE, 2015).
